From PubChem BioAssay (NCI) come the findings set out here.

This is part of a sample that, as a whole, favours compounds with a hit. Of some 83,000 tested, about 20% had one in any assay.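 Treatment: one concentration, 48 hours, 96-well format. Scoring: percent growth, with anything below 10 considered active.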 A number with no mark means an inactive call. Active and inactive are the calls of the source.

This assay relates to SK-OV-3 ovarian. Description: NCI-60 one-dose screen, 48 h (100 = growth as untreated, 0 = no growth, -100 = all killed). The following applies: 10 µM unless noted. The method, then: Growth inhibition of the SK-OV-3 human tumor cell line is measured as a screen for anti-cancer activity. Cells are grown in 96 well plates and exposed to the test compound for 48 hours. Compounds are tested at a single concentration, which is 10^-5 M for most compounds. The reported endpoint is percent growth (GI% or GIPRCNT), where numbers from 0 - 100% represent growth inhibition, and numbers from -100% - 0 represent cell death. For example, a value of 40 represents 60% growth inhibition. A value of 0 means no net growth occurred over the course of the experiment. A value of -40 indicates 40% of cells at the beginning of the experiment died by the end of the experiment. A value of -100 means all cells are dead at the end of the experiment.
NCI-60 Human Tumor Cell Lines Screen was performed using the standard one-dose NCI protocol, which is described in more detail at https://dtp.cancer.gov/discovery_development/nci-60/default.htm.
Compounds with GIPRCNT values below 10 were considered active. Activity score was based on GIPRCNT using the following formula: […]
Score is 0 for GIPRCNT values of 100 or above, 50 for GIPRCNT values of 0, and 100 for GIPRCNT values of -100.
Take `CC1(C)OCC2OC3(C(=O)O)OC(C)(C)OC3C2O1` (stereo not given): the growth was 101%.

Turning to `O=C1C2CC=CCC2C(=O)N1CNc1ccc(Cl)cc1` (stereo not given), the growth is 101%. Then `CCc1ccccc1NC(=O)c1sc2nc3c(cc2c1N)C(=O)CCC3`, with 6.9% (active). For the compound `CCOC(=O)c1cnc2cc(Cl)c(F)cc2c1Nc1cccc(NS(C)(=O)=O)c1`, the growth is 111%. For the compound `COc1ccc(/C=C2\CN(C(=O)CCN3CCC(=NO)CC3)C/C(=C\c3ccc(OC)cc3)C2=O)cc1`, the growth is 68%. Turning to `CN(C)CCCC(=O)Nc1ccc(Cn2nnc3c2C(=O)c2nnn(Cc4ccc(NC(=O)CCCN(C)C)cc4)c2C3=O)cc1`, the growth is 89.8%. On to `CC1=N/C(=C\c2cccc(Br)c2)C(=O)O1`, for which the growth was 102%. In the case of `Nc1cc(O)cc2cccnc12`, the growth is 83.4%.

On to `CCCCCCCCCCCCCCCCCCSC1=CC(=O)C(OC)=C(OC)C1=O`, for which the growth is 95.7%. For `O=C1/C(=C/c2ccccc2)CN(CCC(=O)N2C/C(=C\c3ccccc3)C(=O)/C(=C/c3ccccc3)C2)C/C1=C\c1ccccc1`, the growth is 51.3%. In the case of `N=S(=O)(NC(=O)c1ccc(Cl)cc1Cl)c1ccc(Br)s1` (stereo not given), the growth was 96.4%.

As for `O=C(/C=C/c1cccc(Br)c1)c1ccccc1`, the growth is 82.1%. Then `O=C1CC(c2nc3ccccc3[nH]2)CN1C1CCCCC1` (stereo not given), with 101%. Turning to `Cc1ccn2c(-c3csc(Nc4cccc(O)c4)n3)c(C)nc2c1`, the growth was -25.2% (active).

Take `CCOC(=O)C(Cc1cc(I)c(O)c(I)c1)NC(=O)c1ccccc1` (stereo not given): the growth was 94.1%. Take `CC(C)(C)n1cc(-c2ccnc(NCCNS(=O)(=O)c3ccccc3)c2)c(-c2cccc(O)c2)n1`: the growth is 88.4%.

Regarding `CCN(CC)CCC(=O)Nc1ccc(Cn2nnc3c2C(=O)c2nnn(Cc4ccc(NC(=O)CCN(CC)CC)cc4)c2C3=O)cc1`, the growth was -8.54% (active). Take `NCCN1CCN(c2nccc(-c3ccc4ccccc4c3)n2)CC1`: the growth was 88.6%. `COc1cccc(/C=C\C(=O)c2ccccc2)c1`: the growth was 107%.

For the compound `Nc1nc(-c2ccc(F)cc2)cc(-c2cnn(-c3ccccc3)n2)n1`, the growth is 102%. On to `CCOC(=O)Cc1cnn(C)c1NC(=O)c1ccc(Cl)cc1NC(C)=O`, for which the growth was 102%.

In the case of `Cn1c(=O)c2[nH]c(C(O)C(O)C(O)C(O)CO)nc2n(C)c1=O` (stereo not given), the growth was 99.8%. `COc1ccc2nc3cc(Cl)ccc3c(N3CCN(c4ccnc(N5CCN(C)CC5)n4)CC3)c2c1`: the growth was 87.2%. The same measure for `C=CC[N+]1(CCO)CCN=C1CCCCCCCCCCCCC` (stereo not given): -48.6% (active); for `O=[N+]([O-])c1c(F)cccc1Nc1cccc(F)c1`: 114%; for `COc1cnc2c(c1)C(=O)c1c-2n(CCCN2CCN(C)CC2)c(=O)c2cc([N+](=O)[O-])ccc12`: 86.6%.

As for `COCCOC(=O)C1=C(C)NC(=S)NC1c1ccc2c(c1)OCO2` (stereo not given), the growth is 103%.

`COc1ccc(C2Nc3ccccc3-n3cccc32)cc1` (stereo not given): the growth was 99.9%. Consider `COCCCNc1nc(NC(=O)c2ccc(F)cc2C)cc(-c2cccnc2)n1`, for which the growth is 108%. As for `COc1ccc(-c2cc(=O)[nH]c3c(OC)c4ccccc4c(OC)c23)cc1`, the growth was 2.24% (active). On to `COc1ccc(/C=C2\N=C3Sc4cc(Cl)ccc4C(=O)N3C2=O)cc1`, for which the growth was 98.1%.

As for `COc1ccc(-c2cn3c(-c4ccc(OC)cc4)cnc3c(Oc3ccc4c(C)cc(=O)oc4c3)n2)cc1`, the growth is 90.6%. For the compound `Cc1ccc2c(c1)n([O-])c1cc(Cl)ccc1[n+]2=O`, the growth was 122%. In the case of `CCN(CC)c1ccc(CNc2cc(C)nc3ccc(OC)cc23)cc1`, the growth is 84.7%. With `CCOC(=O)c1c2c(n3ccc(NC(=O)CCN4CCCCC4)cc13)C(=O)c1ncccc1C2=O`, the growth was 26.2%. Then `Cn1c2c(Cl)c(Cl)ccc2c2ccn3c(=O)c4ccccc4nc3c21`, with 88.9%. Take `C#Cc1nc(Nc2cc(C)[nH]n2)c2ccccc2n1`: the growth is 21.1%. Consider `NS(=O)(=O)N(c1cc(C(F)(F)F)cc(C(F)(F)F)c1)C1CCN(Cc2ccc(F)cc2)CC1`, for which the growth was 87.9%. Then `COc1ccccc1N1CCN(CCn2c(=O)c3c(c4ccccc4n3C)n(C)c2=O)CC1`, with 93.6%. As for `C=C1CCC2C3(C)COC(c4ccccc4Br)OC3CCC2(C)C1C/C=C1/C(=O)OCC1OC(C)=O` (stereo not given), the growth is 52.7%.
